Screening results deposited in PubChem by National Center for Advancing Translational Sciences (NCATS).
Gal4-VP16 FLuc – counter-screen for ROR gamma inhibitors: Gal4-VP16 reporter | Drosophila S2 Gal4-VP16 UAS-luciferase, luminescence, 20 h | Potency, µM (highest dose often 53.6 µM), inactives show at the top dose activity, negative = inhibition, usual class: inhibitors | 310,000 compounds, 3.5% hits | AID 2546;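 note: Gal4-VP16 expression switched on by copper sulfate through the metallothionein promoter; potency is the fitted concentration of half-maximal effect; % is set by controls: 0 for no effect and ±100 for the full control effect; nearly all actives have a fitted effect of over 50% in size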
Giardia killer – Giardia lamblia killing | AID 540267 | 340,000 compounds, 0.15% hits | activity change, % at 7.66 µM, hits read low | Giardia lamblia trophozoite viability; in the data active = activity change below about -80%; inconclusive = between about -30% and that limit;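 note: parasites exposed to compound for two days anaerobically before the ATP read; % is set by controls: 0 for no effect and ±100 for the full control effect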
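Trophozoites 100 cells/well + cpd; 48 hrs, 37 deg C, anaerobic. ATPLite 1-Step added, 15-30 min RT, luminescence read (ATP-based viability).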
RORg inh – ROR gamma (mouse) transcription inhibition; Drosophila S2 Gal4-RORgamma UAS-luciferase reporter, 20 h; Potency, µM (highest dose often 53.6 µM), inactives show at the highest dose activity change, negative = inhibition, most hits filed as inhibitors; 310,000 compounds, 5.4% hits; note: potency is the fitted concentration of half-maximal effect; % is set by controls: 0 for no effect and ±100 for the full control effect; nearly all actives have a fitted effect of over 60% in size
Target sequence (P51450 whole entry, looked up, the tested form may be a part): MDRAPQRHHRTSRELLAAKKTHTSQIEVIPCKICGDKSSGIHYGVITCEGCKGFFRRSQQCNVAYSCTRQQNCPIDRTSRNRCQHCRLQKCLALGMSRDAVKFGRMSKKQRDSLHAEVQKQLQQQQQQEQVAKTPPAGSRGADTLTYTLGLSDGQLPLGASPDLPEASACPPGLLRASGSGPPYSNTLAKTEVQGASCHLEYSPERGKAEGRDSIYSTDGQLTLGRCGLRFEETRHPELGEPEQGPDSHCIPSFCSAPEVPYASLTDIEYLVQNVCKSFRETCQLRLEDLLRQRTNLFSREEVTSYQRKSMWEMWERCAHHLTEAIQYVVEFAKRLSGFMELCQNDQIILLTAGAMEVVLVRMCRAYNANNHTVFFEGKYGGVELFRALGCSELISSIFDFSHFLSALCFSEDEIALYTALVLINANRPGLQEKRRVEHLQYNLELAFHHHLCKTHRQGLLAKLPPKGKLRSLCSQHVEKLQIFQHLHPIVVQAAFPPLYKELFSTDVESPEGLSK
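Compounds are pin-transferred onto Drosophila Schneider cells expressing a copper-inducible Gal4–ROR gamma transactivation domain fusion. After 1 hr, copper sulfate is added to 700 uM final; luciferase is read 20 hr later.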
MCF10A rereplic – DNA re-replication induction in MCF 10a cells; MCF 10A DNA re-replication, Hoechst nuclear intensity, 48 h; Potency, µM (doses to about 46.1 µM), for inactives: at the top dose activity, positive = re-replication, usual class: activators; 350,000 compounds, 2.9% hits; note: potency is the fitted concentration of half-maximal effect; % of control where 0% means no effect; nearly all actives have a fitted effect of over 50% in size
SW480 rerep – DNA re-replication induction in SW480 cells. SW480 DNA re-replication, Hoechst DNA content imaging, 48 h. Potency, µM (series often up to 46.1 µM), for the others: at the top dose re-replication activation, actives largely listed as activators. 340,000 compounds, 1.8% hits. AID 624297; note: potency is the fitted concentration of half-maximal effect; % of control where 0% means no effect; nearly all actives have a fitted effect of over 55% in size
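First, 250 cells per well were seeded. Next, compound or vehicle (23 nL) was pinned in, plates sat 48 hr at 37 C. Finally Hoechst was added for 40 min before fluorescence scanning.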
Chronic BCR inh – chronic active BCR signaling inhibition; ABC-DLBCL IkBa-CBG/CBR reporter, luminescence ratio, 4 h; Potency, µM (titrated, usually from 46.1 µM), inactives show top-dose activity change, negative = inhibition, hits mostly inhibitors; 340,000 compounds, 0.05% hits; AID 493014; active = well fitted inhibition curve with a large enough effect in the signal ratio, with a control signal flat, not every such curve was filed as active; inconclusive = small, poorly fitted or top-dose-only effect, or effect the other way, or a change in a side signal; the % refers to the signal ratio;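 note: potency is the fitted concentration of half-maximal effect; plate controls were basal doxycycline-induced cells for no effect and cells given 10 µM MG132 for full effect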
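Compounds up to 46 uM were incubated four hours with TMD8 cells whose green CBG68 luciferase is fused to IkappaBalpha; red CBR luminescence normalised the signal, and concentration-effect curves were fitted to fusion, red and ratio data.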
Starred values were filed as active, the others as inactive; [ ] = another dose, or the depositor's remark. Only some compounds are listed: those with a hit (about 8.3% of all), similar ones and a draw of the others. Unless noted, calls come from the whole dose curve; as a rule, active = well fitted curve in the direction sought with a large enough effect; inconclusive = small, poorly fitted or top-dose-only effect, or another doubt; inactive = no such curve, though single readings can be large; an effect the other way counts as inactive or inconclusive.

For Cc1cc(Oc2ccc(Cl)cc2)nc(-c2ccccn2)n1 the results were Gal4-VP16 FLuc 5.6µM*, Giardia killer 32, RORg inh 0.63µM*, MCF10A rereplic inconclusive, SW480 rerep 34% and Chronic BCR inh 9%.
Screening O=C(COC(=O)c1ccc(S(=O)(=O)N2CCCCCC2)cc1)NCc1ccc(Cl)cc1 returned Giardia killer -11, MCF10A rereplic -3%, SW480 rerep -29% and Chronic BCR inh inconclusive.
For CC1CCC(NC(=O)c2ccc3c(c2)N(Cc2ccccc2F)C(=O)c2ccccc2S3)CC1 (centres undefined) the results were Chronic BCR inh -8%.
`Cc1ccc2sc(NNC(=O)c3cc(=O)c4ccccc4o3)nc2c1C` gave Gal4-VP16 FLuc -12%, Giardia killer 11, RORg inh -10%, MCF10A rereplic 18%, SW480 rerep 12% and Chronic BCR inh inconclusive.
`COc1ccc(S(=O)(=O)NCC2CCCN(Cc3ccc(OC)cc3F)C2)cc1` (centres undefined) gave Gal4-VP16 FLuc 0%, Giardia killer 9, RORg inh -15%, MCF10A rereplic 2%, SW480 rerep inconclusive and Chronic BCR inh 3%.
For CC(C)Oc1ccc(CNC(=O)CCC(=O)N2CCSc3ccccc32)cc1 the results were Gal4-VP16 FLuc 0%, Giardia killer 1, RORg inh -16%, MCF10A rereplic 2%, SW480 rerep -1% and Chronic BCR inh -12%.
C=C(C(=O)O)C(CCCCCC)C(=O)O (centres undefined) was read as Gal4-VP16 FLuc -20%, Giardia killer 5, RORg inh 6%, MCF10A rereplic -2%, SW480 rerep 3% and Chronic BCR inh 0%.
Cc1cc(C(=O)COC(=O)c2ccc[nH]c2=O)c(C)n1-c1ccccc1 was read as Gal4-VP16 FLuc 0.45µM*, Giardia killer inconclusive, RORg inh 13µM*, MCF10A rereplic -2%, SW480 rerep -38% and Chronic BCR inh 0%.
`COCCCNC(=S)NNC(=O)c1cc(-c2cccnc2)nc2ccccc12` gave Gal4-VP16 FLuc -27%, Giardia killer 17, RORg inh -34%, MCF10A rereplic -1%, SW480 rerep -2% and Chronic BCR inh -1%.
Screening Cc1cc(C(=O)N2CCN(c3ccccc3)CC2)c(C)o1 returned Gal4-VP16 FLuc 3%, Giardia killer 32, RORg inh 22%, MCF10A rereplic -17%, SW480 rerep 3% and Chronic BCR inh -2%.
`COc1ccc(/C=C2\SC(=S)N(CCCC(=O)N3CCCCC3CCO)C2=O)cc1` (centres undefined) gave Gal4-VP16 FLuc 3.5µM*, Giardia killer 1, RORg inh 2.2µM*, MCF10A rereplic inconclusive, SW480 rerep inconclusive and Chronic BCR inh inconclusive.
Screening Oc1ccc(COc2cccc3ccccc23)c2cccnc12 returned Chronic BCR inh 1%.
For Cc1sc2ncnc(N3CCC(C(=O)Nc4nnc(SCc5ccccc5F)s4)CC3)c2c1C the results were Giardia killer -17, MCF10A rereplic 15%, SW480 rerep 1% and Chronic BCR inh 6%.
`CN=C1SC(C(=O)Nc2ccccc2Cl)CC(=O)N1c1ccc(OC(F)(F)Cl)cc1` (centres undefined) gave Gal4-VP16 FLuc 3%, Giardia killer -11, RORg inh -2%, MCF10A rereplic 12%, SW480 rerep -1% and Chronic BCR inh -11%.
`COc1ccc(S(=O)(=O)N2CCCCCC2)cc1C(=O)N(C)Cc1ccc(Cl)cc1Cl` gave Giardia killer 13, MCF10A rereplic 2.1µM*, SW480 rerep -24% and Chronic BCR inh 23%.
For CC(C)c1ccc(NC(=O)C2C3C=CC4(O3)C2C(=O)N(CCCN2CCOCC2)C4C(=O)NC2CCCCC2)cc1 (centres undefined) the results were Gal4-VP16 FLuc 3%, Giardia killer 7, RORg inh 2%, MCF10A rereplic 10%, SW480 rerep -4% and Chronic BCR inh -5%.
Screening COC(=O)CCC(=O)OC returned Gal4-VP16 FLuc -1%, Giardia killer -22, RORg inh -3%, MCF10A rereplic inconclusive, SW480 rerep 4.6µM* and Chronic BCR inh 3%.
`COc1ccc(NC(=S)NCc2cccs2)cc1` gave Gal4-VP16 FLuc inconclusive, Giardia killer -12, RORg inh 4µM*, MCF10A rereplic inconclusive, SW480 rerep inconclusive and Chronic BCR inh inconclusive.
For O=c1c(O)c(-c2ccccc2)oc2cccc(O)c12 the results were Gal4-VP16 FLuc 7.9µM* and RORg inh 4µM*.
`O=c1ccc2ccccc2[nH]1` gave Gal4-VP16 FLuc 13µM* and RORg inh 6.3µM*.
Screening COc1cc(/C=N\Nc2nc3ccccc3[nH]2)cc(OC)c1OC returned Gal4-VP16 FLuc -10%, Giardia killer 6, RORg inh 12%, MCF10A rereplic inconclusive, SW480 rerep 0% and Chronic BCR inh inconclusive.
Nc1c(Cl)ncnc1N1CCN(c2ncnc(Cl)c2N)CC1 was read as Gal4-VP16 FLuc -10%, Giardia killer 70, RORg inh -3%, MCF10A rereplic 0%, SW480 rerep 0.23µM* and Chronic BCR inh inconclusive.
For COc1ccc(Cl)cc1NC(=S)NCCc1c[nH]c2ccccc12 the results were Gal4-VP16 FLuc 7.1µM*, Giardia killer -4, RORg inh 5.6µM*, MCF10A rereplic -2%, SW480 rerep inconclusive and Chronic BCR inh inconclusive.
For Cc1ccc(Cc2cnc(N3C(=N)SC(c4ccccc4)C3=O)s2)cc1 (centres undefined) the results were Gal4-VP16 FLuc 4µM*, Giardia killer -6, RORg inh 11µM*, MCF10A rereplic inconclusive, SW480 rerep -49% and Chronic BCR inh 9%.
Cc1c(NC(=O)CSc2nnc3c4ccccc4n(CCc4ccccc4)c3n2)c(=O)n(-c2ccccc2)n1C was read as Gal4-VP16 FLuc 11%, Giardia killer -2, RORg inh -1%, MCF10A rereplic 8.2µM*, SW480 rerep inconclusive and Chronic BCR inh 5%.
For COc1ccc(N(C)C(=O)C2CCCN2S(=O)(=O)c2cccc3nsnc23)c(OC)c1 (centres undefined) the results were Gal4-VP16 FLuc 1%, Giardia killer -12, RORg inh -7%, MCF10A rereplic 13%, SW480 rerep -10% and Chronic BCR inh 0%.
COc1ccc(-c2nn(-c3ccccc3)cc2CNC(=O)c2cccc([N+](=O)[O-])c2)cc1 was read as Gal4-VP16 FLuc 8.9µM*, Giardia killer 15, RORg inh inconclusive, MCF10A rereplic 0%, SW480 rerep -21% and Chronic BCR inh inconclusive.
